Here are results for ten compounds from the supplement of paper PMC8866396.

One test deals with IL-6-GFP PC-9GR. Put plainly: cell viability (CCK-8 OD) relative to DMSO control (fraction of control); higher = more viable cells. Conditions: compound concentration: 10 uM; treatment time: 48 h. A digest of the protocol:
(§1)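 PC-9 and PC-9GR lung cancer cells carrying a lentiviral construct that overexpresses IL-6-GFP were seeded in 96-well plates at 3000 cells/well. Every compound in a purchased 510-compound library was applied at a final 10 μM for 48 h, and a parallel set of plates was kept for GFP imaging. Cell viability was read by CCK-8 absorbance, taking each well's optical density as a ratio to the vehicle control well. Two independent replicates were run.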

Another test concerns IL-6-GFP PC-9. The test is described as above. Conditions: compound concentration: 10 uM; treatment time: 48 h. In outline: as §1

Structures are written as SMILES. ± gives the standard deviation of the averaged measurements.

On to `CCCCCCCCCCCC1=C(O)C(=O)C=C(O)C1=O` [Embelin], for which the figures for the cell viability with IL-6-GFP PC-9GR and with IL-6-GFP PC-9 were 0.858 ± 0.075 and 1.12 ± 0.44, respectively.
With `CC(=O)[N-]S(=O)(=O)c1ccc(N)cc1.[Na+]` [Sulfacetamide Sodium], the cell viability in the test with IL-6-GFP PC-9GR worked out at 0.982 ± 0.12; in the test on IL-6-GFP PC-9, 1.1 ± 0.014.
For `CC(=O)OC1CCC2(C)C(=CCC3C2CCC2(C)C(c4cccnc4)=CCC32)C1` (stereo not given) [Abiraterone Acetate], the cell viability with IL-6-GFP PC-9GR came out at 1.48 ± 0.41; in the test with IL-6-GFP PC-9 it was 0.929 ± 0.21.
The corresponding values for `COc1cc2ncnc(Nc3ccc(F)c(Cl)c3)c2cc1OCCCN1CCOCC1` [Gefitinib (ZD1839)] are 0.9 ± 0.06 and 0.664 ± 0.061.
With `COc1cc(C(=O)NS(=O)(=O)c2ccccc2C)ccc1Cc1cn(C)c2ccc(NC(=O)OC3CCCC3)cc12` [Zafirlukast], the cell viability in the test with IL-6-GFP PC-9GR turned out to be 1.31 ± 0.026; with IL-6-GFP PC-9, 0.967 ± 0.023.
With `CN1C(C(=O)Nc2ccccn2)=C(O)c2sccc2S1(=O)=O` [Tenoxicam], the figures for the cell viability in the test with IL-6-GFP PC-9GR and with IL-6-GFP PC-9 were 1.16 ± 0.15 and 1.21 ± 0.1, respectively.
In the case of `CC(C)Cn1cnc2c(N)nc3ccccc3c21` [Imiquimod], the cell viability with IL-6-GFP PC-9GR turned out to be 0.774 ± 0.57; in the test with IL-6-GFP PC-9, 1 ± 0.24.
As to `C/C=C(/C)C(=O)OC1C(OC(C)=O)C2(CO)C(O)CC3(C)C(=CCC4C5(C)CCC(OC6OC(C(=O)O)C(OC7OC(CO)C(O)C(O)C7O)C(O)C6OC6OC(CO)C(O)C(O)C6O)C(C)(CO)C5CCC43C)C2CC1(C)C` (stereo not given) [Escin], the cell viability with IL-6-GFP PC-9GR was determined as 0.999 ± 0.079; in the test on IL-6-GFP PC-9, 1.14 ± 0.22.
For `CC/C(=C(\c1ccccc1)c1ccc(OCCN(C)C)cc1)c1ccccc1.O=C(O)CC(O)(CC(=O)O)C(=O)O` [Tamoxifen], the cell viability with IL-6-GFP PC-9GR worked out at 1.2165 ± 0.0005; in the test with IL-6-GFP PC-9, 0.589 ± 0.053.
As to `COc1ccc2c(c1)nc(S(=O)Cc1ncc(C)c(OC)c1C)[n]2[Na]` (stereo not given) [Omeprazole Sodium], the results for the cell viability in the test with IL-6-GFP PC-9GR and in the test with IL-6-GFP PC-9 were 0.872 ± 0.13 and 0.963 ± 0.16, respectively.
